The nature of assay [1]: NCI Yeast Anticancer Drug Screen. Data for the rad50 strain (AID 155).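 Also: 0% = growth of vehicle-only cultures of the same strain.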 The note with it: S. cerevisiae rad50 strain growth inhibition; at 50.0 µM; active compounds read high. The method in brief:
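Yeast carrying a defined DNA repair defect were exposed to test compounds, and growth was compared with vehicle-treated controls to give percent inhibition.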

Assay [2] can be described thus: NCI Yeast Anticancer Drug Screen. Data for the mec2-1 strain (AID 157). The conditions noted are these: S. cerevisiae mec2-1 strain, at 50.0 µM, active compounds read high. The method in brief: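 Yeast mec2-1 mutant treated with compound. Readout: growth inhibition vs vehicle controls.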
The nature of assay [3]: NCI Yeast Anticancer Drug Screen. Data for the sgs1 mgt1 strain (AID 161).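 Also: 0% = growth of cultures given vehicle only.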 The note with it: S. cerevisiae sgs1 mgt1 strain, at 50.0 µM, active compounds read high. The procedure, abridged:
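Mutant yeast exposed to compound; growth scored against vehicle-only wells.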

A short description of assay [4]: NCI Yeast Anticancer Drug Screen. Data for the cln2 rad14 strain (AID 165).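 Also: 0% = growth equal to vehicle treated cultures.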 The conditions noted are these: S. cerevisiae cln2 rad14 strain, at 50.0 µM, active compounds read high. The method in brief:
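cln2 rad14 yeast strain; compound exposure; growth inhibition read vs vehicle controls.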

A short description of assay [5]: NCI Yeast Anticancer Drug Screen. Data for the bub3 strain (AID 167). The conditions noted are these: S. cerevisiae bub3 mutant strain, at 50.0 µM, active compounds read high. The method in brief: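 Compounds were applied to a genetically altered yeast strain carrying a cell-cycle control defect. Growth inhibition was scored against vehicle-treated controls.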
The nature of assay [6]: NCI Yeast Anticancer Drug Screen. Data for the mlh1 rad18 strain (AID 175). The note with it: S. cerevisiae mlh1 rad18 strain growth inhibition; at 50.0 µM; active compounds read high. The procedure, abridged: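 Yeast w/ defined DNA-repair lesions; compound exposure; growth vs vehicle controls → % inhibition.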

Values joined by “and” are separate entries in the source; they are usually repeats but may differ in a detail not shown here. Identical values can stand only once. About 79,000 compounds went through this panel and 15% of them were active in at least one assay; those are over-represented in the sample as a whole. Values without a mark were called inactive. Active and inactive are the calls of the source. Rule as the data show it: active = growth inhibition above about 70%; inactive = the rest.

As to `CCC(C)C1(CCc2ccccc2)C(=O)NC(=O)NC1=O` (stereo not drawn), the growth inhibition is -2.8% in assay [1]; -14.7% in assay [2]; 3.55% in assay [3]; -31.3% in assay [4]; 10.4% in assay [5]; -0.65% in assay [6].

As for `COP(=O)(CC(=O)CCCCC1OCCO1)OC`, the growth inhibition is 2.25% in assay [1]; 0% in assay [2]; 1.3% in assay [3]; -22.8% in assay [4]; -5.3% in assay [5]; -4.85% in assay [6].

Consider `Nc1cc(N)c([N+](=O)[O-])cc1[N+](=O)[O-]`, for which the growth inhibition in assay [1] was 20.8%; in assay [2] it was 2.8%; in assay [3] it was 14.1%; in assay [4] it was 5.75%; in assay [5] it was 9.8%; in assay [6] it was 11.3%.

Take `CC(=O)OC1(C(C)=O)CC2(c3ccccc3)OC1(c1ccccc1)c1ccccc12` (stereo not drawn): the growth inhibition was -0.55% in assay [1]; 12.1% in assay [2]; 9% in assay [3]; 10.2% in assay [4]; -3.9% in assay [5]; 7.25% in assay [6].

Regarding `Cc1nc2ccccc2[se]1`, the growth inhibition in assay [1] was -33.4%; in assay [2], -32.5%; in assay [3], -3.5%; in assay [4], 3.5%; in assay [5] it was 35.7%; in assay [6] it was -18.1%.

On to `CCN1C(=O)C(=C/C=C/C=C2/N(C)c3ccccc3C2(C)C)C(=O)N(CC)C1=S`, for which the growth inhibition in assay [1] is -28.9%; in assay [2], -8.25%; in assay [3], -11.3%; in assay [4], -32.5%; in assay [5] it was 0.45%; in assay [6], 0.35%.

As to `CCCCN(CCCC)CCc1ccccc1`, the growth inhibition in assay [1] was 19.6%; in assay [2], 1.8%; in assay [3], 8.45%; in assay [4], 17.8%; in assay [5] it was 30.4%; in assay [6], 17%.

As for `O=NNc1ccc2ccccc2n1`, the growth inhibition in assay [1] was -17.1%; in assay [2], 23.5%; in assay [3] it was -2%; in assay [4], 14.6%; in assay [5], 3.2%; in assay [6] it was -6.95%.

For the compound `O=C(Nc1cccc(Cl)c1)OCC(Cl)(Cl)Cl`, the growth inhibition in assay [1] was 99.6% (active); in assay [2] it was 99.8% (active); in assay [3] it was 99.4% (active); in assay [4], 99.8% (active); in assay [5], 99.3% (active); in assay [6], 99.7% (active).

With `CSP(=S)(SC)SC`, the growth inhibition was 24% in assay [1]; -5.7% in assay [2]; 13.4% in assay [3]; 22.1% in assay [4]; -7.95% in assay [5]; -15.8% in assay [6].

As for `C=C(C)C1(CC(C)C)C(=O)NC(=O)NC1=O`, the growth inhibition in assay [1] was 7.4% and 2.9%; in assay [2], 6.4% and 0.4%; in assay [3], -7.55% and 1.75%; in assay [4], 2.3% and -2.6%; in assay [5] it was -14.8% and 8.15%; in assay [6] it was -5.9% and -4.3%.

For the compound `Cc1cccc(C)c1[S][Pb][S]c1c(C)cccc1C`, the growth inhibition was -0.6% in assay [1]; -3.75% in assay [2]; -7.9% in assay [3]; -0.75% in assay [4]; -2.05% in assay [5]; -17.4% in assay [6].

As to `COc1cccc2c1C(=O)c1c(O)c3c(c(O)c1C2=O)CC(O)(C(=O)CO)CC3OC1CC(N2CCOCC2C#N)C(O)C(C)O1` (stereo not drawn), the growth inhibition was 86.7% (active) in assay [1]; 90.2% (active) in assay [2]; 88.9% (active) in assay [3]; 86.5% (active) in assay [4]; 88.2% (active) in assay [5]; 89.8% (active) in assay [6].

Take `Oc1ccc(C(O)C2CCCCN2)cc1O` (stereo not drawn): the growth inhibition in assay [1] was -10.5%; in assay [2], -20.9%; in assay [3] it was -0.25%; in assay [4] it was -17.9%; in assay [5], -16.8%; in assay [6] it was -0.45%.

For the compound `CC12CC[C]([Hg][I])(CC1)C2(C)C`, the growth inhibition in assay [1] was 96.5% (active); in assay [2] it was 98.6% (active); in assay [3], 99.8% (active); in assay [4], 4.3%; in assay [5], 74.9% (active); in assay [6], 84.8% (active).

Turning to `C1CN(P(N2CCOCC2)N2CCOCC2)CCO1`, the growth inhibition was -17.6% in assay [1]; -70.3% in assay [2]; -9.25% in assay [3]; 18.1% in assay [4]; -10.4% in assay [5]; -28.4% in assay [6].

For the compound `[Pd].[Pd].[S-]CC[S-].[S-]CC[S-].c1ccc([PH+](c2ccccc2)c2ccccc2)cc1.c1ccc([PH+](c2ccccc2)c2ccccc2)cc1`, the growth inhibition was -4.9% in assay [1]; 5.5% in assay [2]; 8.9% in assay [3]; -22.1% in assay [4]; -2.35% in assay [5]; 13.1% in assay [6].

Take `COC(=O)C1=C(C)N2CCCOC2(C)C(C(=O)OC)C1c1cccc(Cl)c1` (stereo not drawn): the growth inhibition was 61.4% in assay [1]; 16.6% in assay [2]; 40.5% in assay [3]; 29.1% in assay [4]; 44.4% in assay [5]; 61.5% in assay [6].

As to `Cc1cccc(N)c1`, the growth inhibition is 6.5% in assay [1]; -6.75% in assay [2]; 1.35% in assay [3]; 5.65% in assay [4]; 14.2% in assay [5]; 10.4% in assay [6].

Turning to `O=CC(O)C(O)C(O)C(O)COP(=O)(O)Cc1ccccc1` (stereo not drawn), the growth inhibition is -44.9% and 4.75% in assay [1]; -12.2% and -25.2% in assay [2]; -62% and -32.6% in assay [3]; -25.3% and 28.1% in assay [4]; -10.2% and -9.4% in assay [5]; -48% and 7.55% in assay [6].

Consider `O.O.O=Cc1ccccc1O.O=Cc1ccccc1O.[Ni]`, for which the growth inhibition is 47.1% in assay [1]; 52.4% in assay [2]; 64.7% in assay [3]; 17.1% in assay [4]; 51.5% in assay [5]; 76.9% (active) in assay [6].

Regarding `C[n+]1cccc(C2CCC[N+]2(C)C)c1` (stereo not drawn), the growth inhibition in assay [1] was 4.4%; in assay [2], 7.85%; in assay [3], 8.15%; in assay [4], -10.9%; in assay [5] it was -9%; in assay [6], -4.6%.

Take `C/C=C1\CN2CC[C@H]1C[C@H]2[C@H](O)c1ccnc2ccc(NCCO)cc12`: the growth inhibition was 11.6% in assay [1]; 7.8% in assay [2]; 5.95% in assay [3]; 22.7% in assay [4]; -1.65% in assay [5]; 36.9% in assay [6].
